Assay [1] in a line: ATG_M_19_CIS: Attagene CIS-FACTORIAL HepG2 Assay for M19 Transcription Factor (Internal Marker) (AID 2282939). The conditions noted are these: HepG2 Attagene CIS-FACTORIAL M19 internal marker reporter; actives raise or lower the signal. An outline of the steps:
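Internal marker readout, fitted in both directions against DMSO, from HepG2 cells carrying transfected cis-element reporter constructs; RT-PCR and capillary electrophoresis of reporter mRNA after 24 h exposure.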

Assay [2] can be described thus: ATG_Ets_CIS: Attagene CIS-FACTORIAL HepG2 Assay for human Erythroblast Transformation Specific (ETS) (AID 2282941). The conditions noted are these: HepG2 ETS cis-reporter transcription, actives raise or lower the signal. A digest of the protocol: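 Bidirectional fit versus DMSO of reporter mRNA signal, detected by RT-PCR and capillary electrophoresis in HepG2 cells transiently transfected with cis-element reporters and dosed 24 h.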

A short description of assay [3]: ATG_FoxO_CIS: Attagene CIS-FACTORIAL HepG2 Assay for human Forkhead box O (FoxO) (AID 2282943). The settings on record: HepG2 Attagene cis-reporter, FoxO element, mRNA; actives raise or lower the signal. An outline of the steps:
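24 h chemical exposure, HepG2 with transient cis-MRTU transfection. RNA extraction, oligo(dT) RT, reporter-specific PCR, primer-extension labelling, HpaI digestion, CE fragment analysis; bidirectional fit, DMSO baseline.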

The nature of assay [4]: ATG_GATA_CIS: Attagene CIS-FACTORIAL HepG2 Assay for human GATA Binding Protein (AID 2282944). The settings on record: HepG2 GATA cis-element reporter, Attagene multiplex mRNA; actives raise or lower the signal. An outline of the steps: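 Reporter transcripts from a GATA cis-regulated unit, among multiplexed reporters in transfected HepG2 cells, were measured by RT-PCR with capillary electrophoresis after 24 h dosing. Induction or loss scored relative to DMSO.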

A short description of assay [5]: ATG_GLI_CIS: Attagene CIS-FACTORIAL HepG2 Assay for human Zinc Finger Protein GLI1 (AID 2282945). The conditions noted are these: HepG2, Attagene cis-factorial reporter mRNA, GLI element; actives raise or lower the signal. A digest of the protocol: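 HepG2 cells transiently transfected with cis-promoter multiplexed reporter units report endogenous transcription factor activity. After 24 h chemical exposure, reporter mRNA was quantified by RT-PCR, 6-FAM labelling, HpaI digestion and capillary electrophoresis, with bidirectional fitting against DMSO.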

Assay [6] has as its target Bile acid receptor (Homo sapiens) (UniProt Q96RI1). Description: ATG_IR1_CIS: Attagene CIS-FACTORIAL HepG2 Assay for human Nuclear Receptor Subfamily 1 Group H Member 4 (NR1H4), IR1 submotif (AID 2282946). The conditions noted are these: IR1 reporter transcription, actives raise or lower the signal. A digest of the protocol:
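Readout: reporter transcript levels by RT-PCR with fluorescent capillary electrophoresis, from HepG2 cells transiently transfected with multiplexed cis-regulated reporters and dosed 24 h. Gain- or loss-of-signal fitted versus DMSO negative control.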

Assay [7] is described as follows: ATG_GRE_CIS: Attagene CIS-FACTORIAL HepG2 Assay for human Glucocorticoid Response Elements (GRE) (AID 2282947). The settings on record: HepG2 GRE cis-reporter, Attagene multiplex mRNA; actives raise or lower the signal. An outline of the steps: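 Cells (HepG2) bearing transfected cis-promoter reporter transcription units were treated with chemical for 24 hours. Reporter mRNA was measured via RT-PCR with capillary electrophoresis, and activity was fitted in both directions relative to DMSO.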

The target in assay [8] is Hepatocyte nuclear factor 3-beta (Homo sapiens) (UniProt Q9Y261). Nature of the assay: ATG_FoxA2_CIS: Attagene CIS-FACTORIAL HepG2 Assay for human Forkhead box A2 (FOXA2) (AID 2282942). The settings on record: HepG2 cis-reporter transcription factor activity, 24 h; actives raise or lower the signal. An outline of the steps:
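Readout: fluorescent reporter transcripts resolved by capillary electrophoresis after RT-PCR. Transiently transfected HepG2, 24 h compound exposure, endogenous TF activity at cis promoter elements. Gain or loss of signal fitted relative to DMSO.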

Assay [9] can be described thus: ATG_ISRE_CIS: Attagene CIS-FACTORIAL HepG2 Assay for human Interferon Regulatory Factor 1 (IRF1) binding to an Interferon-Stimulated Response Element (ISRE) (AID 2282948). The settings on record: HepG2 ISRE cis-reporter (Attagene), mRNA transcription readout; actives raise or lower the signal. A digest of the protocol: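 Uses HepG2 liver cells transfected with cis-regulated reporters and measures mRNA 24 h post-dosing through RT-PCR, primer-extension labelling and capillary electrophoresis, with DMSO as negative control.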

The nature of assay [10]: ATG_ERE_CIS: Attagene CIS-FACTORIAL HepG2 Assay for Estrogen Response Element (ERE) (AID 2282940). The conditions noted are these: HepG2 ERE cis-reporter, Attagene RNA transcript; actives raise or lower the signal. An outline of the steps: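 After 24 h compound treatment, RNA from transfected HepG2 cells was reverse-transcribed, reporter cDNA PCR-amplified, FAM-labelled, HpaI-cut and resolved by capillary electrophoresis. ERE-driven cis reporter transcripts reflect endogenous factors; gain or loss scored against DMSO.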

Drawing on PubChem BioAssay (EPA / NIEHS), this text covers outcome and AC50 for 29 compounds.

A structure can be active in one record and inactive in another. Activity calls are given as the source filed them. The calls were made as follows: active = hit-call score of the fitted dose curve at least 0.9, where 1 is the maximum; inactive = score below 0.9.

Hepatocyte nuclear factor 3-beta (Homo sapiens), sequence (Q9Y261 whole entry, looked up): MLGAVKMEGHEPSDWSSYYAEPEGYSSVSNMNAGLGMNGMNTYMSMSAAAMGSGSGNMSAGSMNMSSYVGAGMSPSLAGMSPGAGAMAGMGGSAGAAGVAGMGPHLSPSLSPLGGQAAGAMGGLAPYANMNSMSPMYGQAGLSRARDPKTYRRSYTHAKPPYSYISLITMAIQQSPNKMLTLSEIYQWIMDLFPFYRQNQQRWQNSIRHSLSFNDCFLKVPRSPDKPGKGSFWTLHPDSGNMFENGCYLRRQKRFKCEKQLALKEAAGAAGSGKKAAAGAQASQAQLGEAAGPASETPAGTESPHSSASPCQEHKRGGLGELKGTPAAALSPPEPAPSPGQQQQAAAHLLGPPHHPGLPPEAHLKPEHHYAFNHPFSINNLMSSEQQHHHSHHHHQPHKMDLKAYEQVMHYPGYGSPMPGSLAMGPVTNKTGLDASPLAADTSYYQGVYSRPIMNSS
Bile acid receptor (Homo sapiens), sequence (Q96RI1 whole entry, looked up): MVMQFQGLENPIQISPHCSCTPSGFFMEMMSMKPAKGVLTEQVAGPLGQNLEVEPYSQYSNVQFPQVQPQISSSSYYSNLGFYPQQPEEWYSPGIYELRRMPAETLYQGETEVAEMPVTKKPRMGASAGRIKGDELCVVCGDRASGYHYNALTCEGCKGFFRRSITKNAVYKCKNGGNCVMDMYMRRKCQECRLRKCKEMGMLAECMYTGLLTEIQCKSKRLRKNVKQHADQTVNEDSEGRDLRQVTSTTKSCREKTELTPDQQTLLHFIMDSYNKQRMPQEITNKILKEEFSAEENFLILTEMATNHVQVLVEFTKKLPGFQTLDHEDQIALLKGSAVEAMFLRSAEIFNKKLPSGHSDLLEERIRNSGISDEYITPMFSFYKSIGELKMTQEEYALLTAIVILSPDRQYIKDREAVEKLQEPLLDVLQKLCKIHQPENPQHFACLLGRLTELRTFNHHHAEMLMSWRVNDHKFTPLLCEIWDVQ

Turning to `ClCCCCl`, the compound was called inactive in assay [1], in assay [2], in [3], in assay [4], in assay [5] and in assay [6]. In addition, the compound was classed as inactive in assay [7].

For the compound `CC[N+](CC)(CC)CC`, the call in assay [1], in [2], in [8], in assay [3], in assay [4] and in [5] was inactive. For the same compound, in [7], the compound was called inactive.

In the case of `O=C(CBr)c1ccc(O)cc1`, the compound was classed as inactive in assay [1], in assay [2], in [8], in assay [3], in assay [4] and in assay [5]. Besides, the call in assay [6], in assay [7] and in assay [9] was inactive.

In the case of `OCCCCO`, the compound was classed as inactive in [1], in assay [2], in [8], in assay [3], in [4] and in [5]. Also, the compound was called inactive in [6], in [7] and in [9].

As for `CN(C)[C@@H]1C(=O)C(C(N)=O)=C(O)[C@@]2(O)C(=O)C3=C(O)c4c(O)ccc(Cl)c4[C@@](C)(O)[C@H]3C[C@@H]12`, the compound was called inactive in assay [1], in assay [2], in assay [8], in assay [3], in assay [4] and in assay [5]. For the same compound, the result in [6] and in assay [9] was inactive.

Turning to `CC(C)[C@H](C(=O)OC(C#N)c1cccc(Oc2ccccc2)c1)c1ccc(OC(F)F)cc1` (stereo partly specified), the outcome in [1], in assay [2], in assay [3], in [4], in [5] and in [6] was inactive. Besides, the outcome in assay [7] and in assay [9] was inactive.

Regarding `CC(C)(C)c1ccccc1O`, the outcome in [1], in assay [2], in [8], in assay [3], in [4] and in assay [5] was inactive. Further, the result in assay [7] and in assay [9] was inactive.

`Clc1cccc(Cl)c1`: the call in [1], in assay [2], in assay [8], in assay [3], in [4] and in assay [5] was inactive. Besides, the compound was classed as inactive in [7] and in [9].

For the compound `CC1(C)[C@H](C(=O)O[C@H](C#N)c2cccc(Oc3ccccc3)c2)[C@@H]1/C=C(\Cl)C(F)(F)F`, the compound was called inactive in [1], in assay [2], in [8], in assay [3], in [4] and in [5]. Also, the call in assay [6] and in assay [9] was inactive.

In the case of `COc1ccccc1N`, the compound was classed as inactive in assay [1], in assay [2], in assay [8], in assay [3], in assay [4] and in assay [5]. Also, the result in assay [9] was inactive.

Take `COc1nn(C(=O)NS(=O)(=O)c2ccccc2OC(F)(F)F)c(=O)n1C`: the result in [1], in [2], in assay [3], in assay [4], in [5] and in assay [6] was inactive. In addition, the call in assay [7] and in assay [9] was inactive.

In the case of `C=CCOC(N)=O`, the outcome in assay [1], in [2], in assay [8], in assay [3], in assay [4] and in assay [5] was inactive. In addition, the result in [6] and in assay [9] was inactive.

Turning to `O=[N+]([O-])c1ccccc1O`, the compound was classed as inactive in assay [1], in assay [2], in [3], in assay [4], in assay [5] and in [9].

For the compound `CCOc1cc(C=O)ccc1O`, the result in assay [1], in assay [2], in assay [8], in assay [3], in assay [4] and in [5] was inactive. Also, the compound was classed as inactive in [7] and in [9].

Regarding `CC(C=O)Cc1ccc2c(c1)OCO2` (stereo unspecified), the compound was classed as inactive in assay [1], in assay [2], in assay [8], in assay [3], in assay [4] and in assay [5]. Moreover, the compound was classed as inactive in assay [6], in assay [7] and in assay [9].

For `CN(C)C(=S)S`, the result in [1], in assay [2], in assay [8], in assay [3], in assay [4] and in assay [5] was inactive. Further, the call in assay [9] was inactive.

Regarding `N#CS`, the compound was classed as inactive in assay [1], in assay [2], in [8], in assay [3], in assay [4] and in assay [5]. Besides, the compound was called inactive in assay [7] and in [9].

For `O=C1C[C@@H]2OCC=C3CN4CC[C@]56c7ccccc7N1[C@H]5[C@H]2[C@H]3C[C@H]46`, the compound was classed as inactive in assay [1], in assay [2], in [8], in [3], in assay [4] and in assay [5]. In addition, the outcome in assay [9] was inactive.

For orientation: AC50 means the midpoint of the concentration-response curve, whichever way the signal moves. With `Nc1ccc(N)cc1`, the result in assay [1], in assay [2], in assay [8], in [3], in assay [4] and in assay [5] was inactive. Besides, the result in assay [6] and in [9] was inactive. In addition, the AC50 in [9] is 100 µM (active).

Regarding `Cc1cc(-c2cc(C)c(N)c(C)c2)cc(C)c1N`, the result in assay [10], in assay [2], in [8], in [3], in assay [4] and in assay [5] was inactive. The call in [9] was inactive.

Take `CCN(CCO)CCO`: the result in assay [10], in assay [2], in assay [8], in [3], in [4] and in [5] was inactive. The outcome in assay [7] and in assay [9] was inactive.

Take `CCOC(=O)C(SP(=S)(OC)OC)c1ccccc1` (stereo unspecified): the compound was classed as inactive in assay [2], in [8], in [3], in assay [4], in [5] and in assay [6]. Moreover, in assay [7], the outcome was inactive.

In the case of `CN(CCCC(O)c1cccnc1)N=O` (stereo unspecified), the compound was classed as inactive in assay [10], in assay [2], in [8], in [3], in assay [4] and in assay [5]. The call in assay [6], in assay [7] and in assay [9] was inactive.

For the compound `Brc1c(Br)c(Br)c(Oc2c(Br)c(Br)c(Br)c(Br)c2Br)c(Br)c1Br`, the call in assay [2], in assay [8], in [3], in assay [4], in assay [5] and in assay [6] was inactive. Further, the call in assay [7] and in assay [9] was inactive.

In the case of `OC(c1ccc(Cl)cc1)(c1ccc(Cl)cc1)c1cccnc1`, the compound was called inactive in [10], in [2], in assay [8], in [3], in assay [4] and in assay [7]. Further, the compound was called inactive in assay [9]. The values for the AC50 in [5] and in assay [6] were 9.04 µM (active) and 13.6 µM (active), respectively.

For the compound `C1CN2CCN1CC2`, the outcome in [10], in [2], in [3], in assay [4], in assay [5] and in assay [9] was inactive.

As to `O=C(O)CC(O)(CC(=O)O)C(=O)O`, the call in [2], in [8], in assay [3], in assay [4], in assay [5] and in [9] was inactive.

For `CC(=O)C(F)(F)C(F)(F)F`, the outcome in [10], in assay [2], in assay [8], in assay [3], in assay [4] and in [5] was inactive. The call in assay [6], in assay [7] and in assay [9] was inactive.

For the compound `OC(Cc1ccccc1Cl)(Cn1[nH]cnc1=S)C1(Cl)CC1` (stereo unspecified), the values for the AC50 in assay [10] and in assay [9] were 7.38 µM (active) and 100 µM (active), respectively. Moreover, the outcome in assay [2], in assay [8], in [3], in assay [4], in [5] and in [6] was inactive.
